Measured values reported in PubChem BioAssay (Tox21).
Records with an inconclusive call do not appear. Activity calls are given as the source filed them. Unless noted, calls follow the shape of the dose curve; as a rule, active = well fitted curve in the direction sought with a large enough effect in the repeat runs; inconclusive = weak or mixed curves; inactive = no such curve, though single readings can be large; an effect the other way counts as inactive or inconclusive.

Tests used:
[1] = qHTS RealTime-Glo MT Cell Viability Assay in HepG2 cells - 32 hour (AID 1224877); also: nearly all actives have a fitted effect of over 55% in size
Method in brief: (§1)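 HepG2 suspension premixed with RealTime-Glo reagents is plated at 600 cells per well and left 5 h at 37 C/5% CO2. Compounds in DMSO then go in, and bioluminescence reflecting viable cell number is recorded over 40 h.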

[2] = A CellTox Green Cytotoxicity Assay to monitor cytotoxicity in HepG2 cells - 24 hour (AID 1224878); also: nearly all actives have a fitted effect of over 45% in size
Method in brief: (§2)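 Cytotoxicity was tracked as dead-cell DNA fluorescence in HepG2 cells treated with test compounds at 37 C; each time-point value comes from one kinetic series spanning 0, 8, 16, 24, 32 and 40 h.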

[3] = A CellTox Green Cytotoxicity Assay to monitor cytotoxicity in HepG2 cells - 40 hour (AID 1224879); also: nearly all actives have a fitted effect of over 40% in size
Method in brief: as §2

[4] = qHTS RealTime-Glo MT Cell Viability Assay in HEK293 cells - 0 hour (AID 1224880); also: top concentration of the series differs between compounds; nearly all actives have a fitted effect of over 45% in size
Method in brief: (§3)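 Kinetic, non-lysing viability readout. Seed HEK293 (600/well) with reagent, incubate 5 h at 37 C/5% CO2, pin 23 nL compound in DMSO, incubate at 37 C, read luminescence at 0, 8, 16, 24, 32, 40 h.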

[5] = A CellTox Green Cytotoxicity Assay to monitor cytotoxicity in HEK293 cells - 32 hour (AID 1224881); also: nearly all actives have a fitted effect of over 40% in size
Method in brief: (§4)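 Real-time, in one plate: 600 HEK293 cells/well with dead-cell DNA dye, pinned compound after 5 h, 37 C incubation over 40 h; viable cells give no appreciable fluorescence.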

[6] = A CellTox Green Cytotoxicity Assay to monitor cytotoxicity in HepG2 cells - 0 hour (AID 1224882); also: nearly all actives have a fitted effect of over 35% in size
Method in brief: as §2

[7] = A CellTox Green Cytotoxicity Assay to monitor cytotoxicity in HepG2 cells - 32 hour (AID 1224883); also: nearly all actives have a fitted effect of over 50% in size
Method in brief: as §2

[8] = A CellTox Green Cytotoxicity Assay to monitor cytotoxicity in HEK293 cells - 8 hour (AID 1224884); also: nearly all actives have a fitted effect of over 35% in size
Method in brief: as §4

[9] = qHTS RealTime-Glo MT Cell Viability Assay in HepG2 cells - 16 hour (AID 1224885); also: nearly all actives have a fitted effect of over 50% in size
Method in brief: as §1

[10] = A CellTox Green Cytotoxicity Assay to monitor cytotoxicity in HEK293 cells - 16 hour (AID 1224888); also: nearly all actives have a fitted effect of over 35% in size
Method in brief: as §4

[11] = qHTS RealTime-Glo MT Cell Viability Assay in HepG2 cells - 0 hour (AID 1224889); also: nearly all actives have a fitted effect of over 50% in size
Method in brief: as §1

[12] = A CellTox Green Cytotoxicity Assay to monitor cytotoxicity in HepG2 cells - 8 hour (AID 1224890); also: nearly all actives have a fitted effect of over 45% in size
Method in brief: as §2

[13] = qHTS assay to identify small molecule antagonists of the estrogen receptor alpha (ER-alpha) signaling pathway using the BG1 cell line in the presence of 0.1 nM 17-beta-estradiol - cell viability counter screen (AID 1259241); also: nearly all actives have a fitted effect of over 40% in size
Method in brief: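 Cells were plated and left 24 hr, compounds in DMSO were pinned in, 17beta-estradiol was added to 0.1 nM final, and after 22 hr CellTiter-Fluor reagent was added for 30 min before fluorescence was read.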

[14] = qHTS assay to identify small molecule antagonists of the androgen receptor (AR) signaling pathway using the MDA cell line in the presence of 0.5 nM R1881 - cell viability counter screen (AID 1259242); also: nearly all actives have a fitted effect of over 45% in size
Method in brief: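 Cells seeded at 3,000/well and allowed 5 hr at 37C, 0% CO2 before compound transfer and R1881 (0.5 nM final) addition; 16 hr later, live-cell protease fluorescence indicated cytotoxicity.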

[15] = biological target: Estrogen receptor (Homo sapiens) (UniProt P03372); assay: qHTS assay to identify small molecule antagonists of the estrogen receptor alpha (ER-alpha) signaling pathway using the BG1 cell line in the presence of 0.1 nM 17-beta-estradiol (AID 1259244); also: nearly all actives have a fitted effect of over 50% in size
Method in brief: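 Luciferase signal from VM7Luc4E2 ERE-reporter cells, co-dosed with test compound and 0.1 nM final 17beta-estradiol for 22 h, read with ONE-Glo.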

[16] = qHTS RealTime-Glo MT Cell Viability Assay in HEK293 cells - 24 hour (AID 1224886)
Method in brief: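 Reads taken at 0, 8, 16, 24, 32 and 40 h from the same wells. HEK293 cells (600/well) carried RealTime-Glo reagents from seeding, with compound added after a 5 h settle at 37 C.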

[17] = qHTS RealTime-Glo MT Cell Viability Assay in HEK293 cells - 8 hour (AID 1224887)
Method in brief: as §3

[18] = qHTS assay to identify small molecule phospholipidosis (PLD) inducers (AID 1259344; active = well fitted curve in the direction sought with a large enough effect; an effect the other way counts as inactive or inconclusive)
Method in brief: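 Accumulated phospholipid, stained red by LipidTOX during 24 h compound treatment of HepG2 cells at 37 C, is quantified from images as pit number and intensity, normalised per cell using Hoechst-stained nuclei.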

[19] = qHTS assay to identify small molecule HDAC inhibitors (AID 1259364)
Method in brief: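 HCT-116 wt cells, 1,500/well, overnight attach. Compounds (DMSO) 2 h, 37 °C. HDAC-Glo I/II, 30 min RT. Luminescence.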
% is scaled to controls: 0 for no effect and ±100 for the full control effect.

Chain of Estrogen receptor (Homo sapiens) (P03372 whole entry, looked up): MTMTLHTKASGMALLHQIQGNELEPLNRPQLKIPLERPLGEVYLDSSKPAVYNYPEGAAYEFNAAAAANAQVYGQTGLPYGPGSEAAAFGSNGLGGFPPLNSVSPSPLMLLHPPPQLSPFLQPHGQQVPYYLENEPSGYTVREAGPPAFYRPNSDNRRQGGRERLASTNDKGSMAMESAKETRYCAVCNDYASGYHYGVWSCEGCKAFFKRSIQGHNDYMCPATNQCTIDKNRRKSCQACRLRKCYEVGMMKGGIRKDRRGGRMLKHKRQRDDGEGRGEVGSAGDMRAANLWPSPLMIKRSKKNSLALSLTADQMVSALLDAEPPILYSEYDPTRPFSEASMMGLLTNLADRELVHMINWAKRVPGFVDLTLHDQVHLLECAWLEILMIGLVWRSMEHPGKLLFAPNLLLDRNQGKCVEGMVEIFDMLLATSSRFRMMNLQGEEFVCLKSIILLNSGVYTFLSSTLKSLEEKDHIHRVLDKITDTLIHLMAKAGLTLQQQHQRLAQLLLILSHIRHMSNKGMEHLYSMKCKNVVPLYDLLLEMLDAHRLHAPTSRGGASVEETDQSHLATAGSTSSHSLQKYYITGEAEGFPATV

CC(=O)OC(C(=O)c1ccccc1)c1ccccc1 (centres undefined)
inactive: outcome [1] | Potency [2] | Potency [3] | outcome [4] | Potency [5] | Potency [6] | Potency [7] | Potency [8] | outcome [9] | Potency [10] | Potency [11] | Potency [12] | Potency [13] | Potency [14] | Potency [15]

NS(=O)(=O)c1cc2c(cc1Cl)NC(CC1CCCC1)NS2(=O)=O (centres undefined)
inactive: outcome [1] | Potency [3] | outcome [4] | Potency [5] | Potency [8] | outcome [9] | Potency [16] | Potency [17] | Potency [10] | Potency [11] | Potency [14] | outcome [18] | Potency [19]

c1ccc(CNc2ncnc3nc[nH]c23)cc1
inactive: outcome [1] | Potency [2] | Potency [3] | outcome [4] | Potency [5] | Potency [6] | Potency [7] | Potency [8] | outcome [9] | Potency [10] | Potency [11] | Potency [12] | Potency [13] | Potency [14]

Nc1cc(Cl)cc(S(=O)(=O)O)c1O
inactive: outcome [1] | Potency [2] | Potency [3] | outcome [4] | Potency [5] | Potency [6] | Potency [7] | outcome [9] | Potency [17] | Potency [11] | Potency [12] | Potency [14] | Potency [15]

CC(C)C(=O)Nc1cccc(C(F)(F)F)c1
inactive: outcome [1] | Potency [2] | Potency [3] | outcome [4] | Potency [6] | Potency [7] | Potency [8] | outcome [9] | Potency [16] | Potency [17] | Potency [10] | Potency [11] | Potency [12] | Potency [13] | Potency [14] | Potency [15] | Potency [19]

O=C1NC2NC(=O)NC2N1 (centres undefined)
inactive: outcome [1] | Potency [2] | Potency [3] | outcome [4] | Potency [5] | Potency [7] | Potency [8] | outcome [9] | Potency [16] | Potency [17] | Potency [10] | Potency [11] | Potency [12] | Potency [13] | Potency [14] | Potency [19]

c1ccccc1
inactive: outcome [1] | Potency [2] | Potency [3] | outcome [4] | Potency [5] | Potency [7] | Potency [8] | outcome [9] | Potency [16] | Potency [17] | Potency [10] | Potency [11] | Potency [12] | Potency [19]

CC(=O)Nc1ncc([N+](=O)[O-])s1
inactive: outcome [1] | Potency [2] | Potency [3] | outcome [4] | Potency [5] | Potency [7] | Potency [8] | outcome [9] | Potency [16] | Potency [17] | Potency [10] | Potency [11] | Potency [12] | Potency [13] | Potency [14] | Potency [15] | outcome [18] | Potency [19]

CC(C)(CO)[C@@H](O)C(=O)NCCCO
inactive: outcome [1] | Potency [2] | Potency [3] | outcome [4] | Potency [7] | Potency [8] | outcome [9] | Potency [17] | Potency [10] | Potency [11] | Potency [12] | Potency [13] | Potency [14] | Potency [15] | outcome [18] | Potency [19]

Cc1cccc(NC(=S)N(C)C)c1
inactive: outcome [1] | Potency [2] | Potency [3] | outcome [4] | Potency [5] | Potency [6] | Potency [7] | Potency [8] | outcome [9] | Potency [16] | Potency [17] | Potency [10] | Potency [11] | Potency [12] | Potency [13] | Potency [14] | Potency [19]

CCCOCCOCCOCCO
inactive: outcome [1] | Potency [2] | Potency [3] | outcome [4] | Potency [5] | Potency [6] | Potency [7] | Potency [8] | outcome [9] | Potency [17] | Potency [10] | Potency [11] | Potency [12] | Potency [13] | Potency [14] | Potency [15] | Potency [19]

CCOC(=O)OCC/C(SC(=O)OCC)=C(\C)N(C=O)Cc1cnc(C)nc1N
inactive: outcome [1] | Potency [2] | Potency [3] | outcome [4] | Potency [5] | Potency [7] | Potency [8] | outcome [9] | Potency [16] | Potency [17] | Potency [10] | Potency [11] | Potency [12] | Potency [13] | Potency [14] | PLD induction [18] 2.13% [at 1.53 µM] | Potency [19]

C=CCCCCCCCCCCC
inactive: activity change, negative = cytotoxic [1] -0.401% [at 6.97 µM] | cytotoxicity [2] 0.49% [at 6.97 µM] | cytotoxicity increase [3] 1.74% [at 6.97 µM] | activity change, negative = cytotoxicity [4] 4.11% [at 6.97 µM] | cytotoxicity increase [5] -0.213% [at 6.97 µM] | cytotoxicity increase [7] 1.86% [at 6.97 µM] | cytotoxicity increase [8] 2.18% [at 6.97 µM] | activity change, negative = cytotoxic [9] -0.787% [at 6.97 µM] | activity change, negative = cytotoxicity [16] 4.16% [at 6.97 µM] | activity change, negative = cytotoxicity [17] 3.08% [at 6.97 µM] | activity change [10] -0.692% [at 6.97 µM, stronger effect = higher value] | activity change, negative = cytotoxicity [11] 5.28% [at 6.97 µM] | cytotoxicity increase [12] 4.2% [at 6.97 µM] | activity change, negative = cytotoxicity [13] 0.186% [at 8.39 µM] | viability change, negative = cytotoxic [14] 0.96% [at 8.39 µM] | activity change, negative = inhibition [15] 8.3% [at 8.39 µM] | activity change, negative = inhibition [19] 4.91% [at 8.39 µM]
